Source: PubChem BioAssay
VDR inhibitor: inhibitors of human vitamin D receptor | P11473 | VDR-SRC2-3 peptide fluorescence polarization, 2 h | Potency, µM, without a hit: max response, negative = inhibition, hits mostly inhibitors | 0.93% of 400,000 active | AID 504847; also: potency is read from the fitted curve at half-maximal effect; % is scaled to controls: 0 for no effect and ±100 for the full control effect
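Two reagent solutions held at 4 deg C in the dark were dispensed, compounds pinned at 23 nl, and the mixture incubated 2 h at room temperature. Read-out: fluorescence polarization of VDR–SRC2-3 peptide binding.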
PLK1 PBD inh: inhibitors of human PLK1 polo-box domain binding; 2.8% of 360,000 active; AID 720504; Potency, µM, for the others: max response, negative = inhibition, usual class: inhibitors; Plk1 PBD binding of FITC phosphopeptide, fluorescence polarization; P53350; also: potency is read from the fitted curve at half-maximal effect; series mostly up to about 57 µM; % is scaled to controls: 0 for no effect and ±100 for the full control effect; nearly all actives have a fitted effect of over 65% in size
TSHR antagonist: antagonists of human thyroid stimulating hormone receptor; activity change, negative = inhibition, % at 11.5 µM; AID 504810; TSHR-expressing cells, TSH-stimulated cAMP HTRF, 2 h; hits give low values; 0.2% of 330,000 active;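 active = activity change below a set negative limit, meaning inhibition stronger than a set level, cut at about -70% in these data; inconclusive = activity change between two set negative limits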; also: % is scaled to controls: 0 for no effect and ±100 for the full control effect
Target sequence (P16473 whole entry, looked up): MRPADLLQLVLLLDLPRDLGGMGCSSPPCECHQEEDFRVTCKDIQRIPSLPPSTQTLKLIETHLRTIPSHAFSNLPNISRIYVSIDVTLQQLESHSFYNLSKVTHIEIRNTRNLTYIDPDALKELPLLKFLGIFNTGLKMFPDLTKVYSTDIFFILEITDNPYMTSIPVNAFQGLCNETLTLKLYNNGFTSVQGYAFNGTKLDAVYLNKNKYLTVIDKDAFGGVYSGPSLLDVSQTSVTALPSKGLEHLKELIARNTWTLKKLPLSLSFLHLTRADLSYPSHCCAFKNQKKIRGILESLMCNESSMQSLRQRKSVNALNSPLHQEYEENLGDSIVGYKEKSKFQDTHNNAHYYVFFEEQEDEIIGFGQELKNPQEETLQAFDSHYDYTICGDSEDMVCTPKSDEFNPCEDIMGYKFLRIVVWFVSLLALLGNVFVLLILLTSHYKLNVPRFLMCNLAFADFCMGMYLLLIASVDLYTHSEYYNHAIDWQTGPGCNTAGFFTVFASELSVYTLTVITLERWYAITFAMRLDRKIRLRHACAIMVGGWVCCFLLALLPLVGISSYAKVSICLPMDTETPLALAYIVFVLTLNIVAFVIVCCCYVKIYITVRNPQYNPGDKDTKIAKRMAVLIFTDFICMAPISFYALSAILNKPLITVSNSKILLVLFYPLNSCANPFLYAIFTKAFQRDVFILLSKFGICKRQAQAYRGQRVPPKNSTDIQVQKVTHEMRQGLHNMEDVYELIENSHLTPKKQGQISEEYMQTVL
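TSHR-expressing cells, 200/well, pre-treated with compound, then stimulated with EC80 TSH (4nM final) for 2 hours at 37 deg C. cAMP measured by competitive HTRF: anti-cAMP cryptate antibody in lysis buffer plus cAMP-d2, read after 30 minutes at room temperature.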
Vif-APOBEC3G blk: blocks the Vif interaction with human APOBEC3G. AID 602310. HeLa A3G-eYFP + Vif (tagged APOBEC3G with the HIV-1 protein that degrades it), YFP fluorescence, overnight. 0.076% of 410,000 active. Potency, µM (highest dose often 46.1 µM), for the others: top-dose activity, negative = active, usual class: inhibitors; also: potency is read from the fitted curve at half-maximal effect; % is scaled to controls: 0 for no effect and ±100 for the full control effect; nearly all actives have a fitted effect of over 60% in size
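HeLa cells stably expressing Vif and C-terminally eYFP-tagged A3G, seeded overnight at 37 deg C, then exposed to compound by pintool overnight at 37 deg C. Rise in yellow fluorescence (Ex 488/Em 500-530, Acumen) marks blocked Vif-driven A3G degradation.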
Vif-APOBEC3F blk: inhibitors of Vif-A3F interaction. Potency, µM (doses to about 46.1 µM), for the others: at the top dose activity, negative = active. HeLa A3F-eYFP + Vif (tagged APOBEC3F with the HIV-1 protein that degrades it), YFP fluorescence increase. 0.2% of 390,000 active; also: potency is read from the fitted curve at half-maximal effect; % of control where 0% means no effect; nearly all actives have a fitted effect of over 65% in size
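Fluorescence increase (Ex 488/Em 500-530) after overnight compound treatment at 37 deg C flags inhibition of Vif-driven A3F-eYFP loss in stable HeLa A3F-eYFP/Vif cells seeded overnight beforehand.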
Active calls of the source: *; ? = inconclusive; . = no result given. A selection: hits, their analogues and other compounds. The true share with any hit is near 3.1%. Unless noted, calls follow the shape of the dose curve; as a rule, active = well fitted curve in the direction sought with a large enough effect; inconclusive = small, poorly fitted or top-dose-only effect, or another doubt; inactive = no such curve, though single readings can be large; an effect the other way counts as inactive or inconclusive.

SMILES	VDR inhibitor	PLK1 PBD inh	TSHR antagonist	Vif-APOBEC3G blk	Vif-APOBEC3F blk
Cc1cc(N(CCCl)CCCl)ccc1C=Cc1ccncn1	2%	31%	.	?	25µM*
Cc1ccc(S(=O)(=O)Oc2ccccc2C=C2C(=O)NC(=O)NC2=O)cc1	.	4.7µM*	.	-7%	-3%
C[N+](C)(C)CCCl	-5%	.	.	.	.
CCOC(=O)[C@]12Cc3cc(OC)ccc3[C@H]1N(C(C)C)C(=O)c1cc(OC)ccc12	.	8.4µM*	.	.	.
CON(C)C(=O)Nc1ccc(Br)c(Cl)c1	6%	.	.	.	.
COc1ccc(CN2CCCC(C(=O)c3ccc(Cl)cc3)C2)c(OC)c1 (configuration not stated)	?	24µM*	6	1%	-1%
CON(C)C(=O)Nc1ccc(Br)cc1	10%	.	.	.	.
CCNC(=S)NCCC1=c2ccccc2=N/C1=C\c1c(O)n(C)c(=O)n(C)c1=O	32µM*	1.1µM*	-6	2%	9%
Cc1ccc(OC(=O)N(C)C[C@@H]2OCc3cnnn3CCCC(=O)N([C@@H](C)CO)C[C@@H]2C)cc1	.	-11%	.	1%	-3%
O=C(Nc1ccc(Br)cc1)c1cc(Br)cc(Br)c1O	56µM*	.	.	.	.
CC(C)C[C@H](NC(=O)CNC(=O)[C@H](CCC(N)=O)NC(=O)[C@H](Cc1ccc(O)cc1)NC(=O)[C@@H](NC(=O)[C@H](Cc1ccc(O)cc1)NC(=O)CNC(=O)[C@@H](N)CCCN=C(N)N)C(C)C)C(=O)O	12%	.	.	.	.
COc1ccc(/C=C2\Oc3cc(OC(=O)N4CCOCC4)ccc3C2=O)c(OC)c1	6%	-19%	-13	?	25µM*
C[C@H]1O[C@@H](OC2CC[C@]3(C=O)[C@H]4CC[C@]5(C)[C@@H](C6=CC(=O)OC6)CC[C@]5(O)[C@@H]4CC[C@]3(O)C2)CC2OC(C)(C)OC21 (some centres not stated)	-8%	-4%	-74*	-8%	-6%
C[n+]1c(-c2ccccc2)c2cc(N)ccc2c2ccc(N)cc21	-16%	-22%	-13	8%	7%
CCn1c(N)c(C(=O)NC)sc1=S	25µM*	2.7µM*	4	1%	-7%
COC(=O)C(O)C(O)(CCC(C)C)C(=O)OC1C(OC)=CC23CCCN2CCc2cc4c(cc2C13)OCO4 (configuration not stated)	4%	.	.	.	.
CC(C)[C@@]1(NC(=O)[C@H]2CC3c4cccc5[nH]cc(c45)C[C@H]3N(C)C2)O[C@@]2(O)C3CCCN3C(=O)[C@@H](Cc3ccccc3)N2C1=O (some centres not stated)	-1%	.	.	.	.
O=P(Nc1cccc(Cl)c1)(Oc1ccccc1)Oc1ccccc1	7%	8%	7	-7%	18%
Cc1ccc(N2C(=O)NC(=O)/C(=C/c3cnn(-c4ccc(C)cc4)c3)C2=O)cc1	?	1.2µM*	-7	1%	?
CC1=C(O)C(=O)C=C2C1=CC=C1C2(C)CCC2(C)C3CC(C)(C(=O)O)CCC3(C)CCC12C (configuration not stated)	28µM*	2.1µM*	.	0%	8%
S=C(Nc1ccccc1)Nc1cccc(Br)c1	-11%	27µM*	6	1%	-8%
O=C1NC(=O)C(=CCc2ccccc2)C(=O)N1	?	0%	.	0%	-5%
CCCCn1c(O)c(C=NCCCn2ccnc2)c(=O)[nH]c1=O	-8%	-7%	9	1%	4%
Oc1cccc[c]1[Hg][Cl]	5µM*	.	.	.	.
Cc1cccc(NC(=O)c2cc3c(=O)n4ccccc4nc3n2C)c1C	12%	.	.	?	6%
CCN1C[C@@]2(COC)CCC(OC)[C@]34C5C[C@]6(O)[C@@H](OC)C[C@](OC(C)=O)(C([C@H](OC)C23)[C@H]14)C5[C@H]6OC(=O)c1ccc(OC)cc1 (some centres not stated)	11%	.	.	.	.
O=C(O)c1cccc2c1NC(c1cccc([N+](=O)[O-])c1)C1CC(Sc3ccccc3[N+](=O)[O-])C(Cl)C21 (configuration not stated)	59%	13µM*	-27	-10%	18%
CCOP(=S)(OCC)SCn1c(=O)oc2cc(Cl)ccc21	35µM*	.	.	.	.
